# The supplement of paper PMC10849652
# Targets with a hit are over-represented here; the source holds about 7,900 in all. About 0.6% of all pairs of compound and target were hits. A number with no mark means an inactive call.
# What was measured:
# Test in all cases: log2 fold change, soluble protein after heating vs DMSO (PISA); higher = thermal stabilisation; K562 cells, 10 uM, 30 min; active = over 0.2 and 3.5 SD of the protein, either way, in both replicates (recomputed)
# saracatinib = compound: CN1CCN(CCOc2cc(OC3CCOCC3)c3c(Nc4c(Cl)ccc5c4OCO5)ncnc3c2)CC1 [saracatinib]
# Method in brief: (§1)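 For each measurement, 10 μM compound was applied for 30 min to K562 cells at 2×10^6 cells/mL. Aliquots were heated for 3 min across 48°C-58°C, pooled, and extracted in PBS with 0.5% NP-40 at 4°C; the supernatant after 21,000xg for 90 min was soluble protein. This was quantified by TMTpro 16plex LC-MS/MS with channel sums equalised, and thermal stability was reported relative to control samples from duplicates, on a log2 fold-change scale.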
# sotrastaurin = compound: CN1CCN(c2nc(C3=C(c4c[nH]c5ccccc45)C(=O)NC3=O)c3ccccc3n2)CC1 [sotrastaurin]
# Method in brief: as §1
# alvocidib = compound: CN1CC[C@H](c2c(O)cc(O)c3c(=O)cc(-c4ccccc4Cl)oc23)[C@H](O)C1 [alvocidib]
# Method in brief: as §1
# Tubastatin A = compound: CN1CCc2c(c3ccccc3n2Cc2ccc(C(=O)NO)cc2)C1 [Tubastatin A]
# Method in brief: as §1
# [1] = compound: CNC(=O)C1=CC=CC=C1NC2=NC(=NC=C2Cl)NC3=C(C=C(C=C3)N4CCOCC4)OC
# Method in brief: as §1
# defactinib = compound: CNC(=O)c1ccc(Nc2ncc(C(F)(F)F)c(NCc3nccnc3N(C)S(C)(=O)=O)n2)cc1 [defactinib]
# Method in brief: as §1
# rucaparib = compound: CNCc1ccc(-c2[nH]c3cc(F)cc4c3c2CCNC4=O)cc1 [rucaparib]
# Method in brief: as §1
# [2] = compound: CNc1nc(-c2ccc3c(N)n[nH]c3c2)cc(N2C[C@@H](C(=O)NC3CCCCC3)CC[C@H]2C)n1
# Method in brief: as §1
# encorafenib = compound: COC(=O)N[C@@H](C)CNc1nccc(-c2cn(C(C)C)nc2-c2cc(Cl)cc(NS(C)(=O)=O)c2F)n1 [encorafenib]
# Method in brief: as §1
# [3] = compound: COC(=O)[C@H](CCSC)NC(=O)C1=C(C=C(C=C1)NC[C@H](CS)N)C2=CC=CC=C2
# Method in brief: as §1
# [4] = compound: COC1=CC=C(C=C1)CN2C=CC3=C2C=C(C=C3)C(=O)NO
# Method in brief: as §1
# filanesib = compound: CON(C)C(=O)N1N=C(c2cc(F)ccc2F)S[C@@]1(CCCN)c1ccccc1 [filanesib]
# Method in brief: as §1
# zotarolimus = compound: CO[C@H]1C[C@@H]2CC[C@@H](C)[C@@](O)(O2)C(=O)C(=O)N2CCCC[C@H]2C(=O)O[C@H]([C@H](C)C[C@@H]2CC[C@H](n3cnnn3)[C@H](OC)C2)CC(=O)[C@H](C)/C=C(\C)[C@@H](O)[C@@H](OC)C(=O)[C@H](C)C[C@H](C)/C=C/C=C/C=C/1C [zotarolimus]
# Method in brief: as §1
# idasanutlin = compound: COc1cc(C(=O)O)ccc1NC(=O)[C@@H]1N[C@@H](CC(C)(C)C)[C@](C#N)(c2ccc(Cl)cc2F)[C@H]1c1cccc(Cl)c1F [idasanutlin]
# Method in brief: as §1
# alisertib = compound: COc1cc(Nc2ncc3c(n2)-c2ccc(Cl)cc2C(c2c(F)cccc2OC)=NC3)ccc1C(=O)O [alisertib]
# Method in brief: as §1
# [5] = compound: COc1cc2nc(-c3cc(F)ccc3O)nc(N[C@@H]3CNC[C@H]3C(C)(C)O)c2cc1OC
# Method in brief: as §1
# gefitinib = compound: COc1cc2ncnc(Nc3ccc(F)c(Cl)c3)c2cc1OCCCN1CCOCC1 [gefitinib]
# Method in brief: as §1
# [6] = compound: COc1cccc2cc(-c3nc([C@H]4CC[C@H](C(=O)O)CC4)n4ncnc(N)c34)[nH]c12
# Method in brief: as §1
# lapatinib = compound: CS(=O)(=O)CCNCc1ccc(-c2ccc3ncnc(Nc4ccc(OCc5cccc(F)c5)c(Cl)c4)c3c2)o1 [lapatinib]
# Method in brief: as §1
# pictilisib = compound: CS(=O)(=O)N1CCN(Cc2cc3nc(-c4cccc5[nH]ncc45)nc(N4CCOCC4)c3s2)CC1 [pictilisib]
# Method in brief: as §1
# Sequence of UniProt P10620 (P10620 whole entry, looked up): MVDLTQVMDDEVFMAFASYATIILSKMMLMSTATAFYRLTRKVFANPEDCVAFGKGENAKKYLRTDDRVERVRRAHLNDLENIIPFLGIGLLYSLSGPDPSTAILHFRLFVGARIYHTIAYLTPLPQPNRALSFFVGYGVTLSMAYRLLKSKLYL
# Sequence of UniProt P49006 (P49006 whole entry, looked up): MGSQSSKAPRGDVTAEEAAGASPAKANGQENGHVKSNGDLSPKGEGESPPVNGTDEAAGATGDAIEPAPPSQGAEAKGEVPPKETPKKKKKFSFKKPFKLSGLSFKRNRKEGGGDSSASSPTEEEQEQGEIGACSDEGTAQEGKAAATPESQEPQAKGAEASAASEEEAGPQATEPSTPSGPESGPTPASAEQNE
# Sequence of UniProt P48449 (P48449 whole entry, looked up): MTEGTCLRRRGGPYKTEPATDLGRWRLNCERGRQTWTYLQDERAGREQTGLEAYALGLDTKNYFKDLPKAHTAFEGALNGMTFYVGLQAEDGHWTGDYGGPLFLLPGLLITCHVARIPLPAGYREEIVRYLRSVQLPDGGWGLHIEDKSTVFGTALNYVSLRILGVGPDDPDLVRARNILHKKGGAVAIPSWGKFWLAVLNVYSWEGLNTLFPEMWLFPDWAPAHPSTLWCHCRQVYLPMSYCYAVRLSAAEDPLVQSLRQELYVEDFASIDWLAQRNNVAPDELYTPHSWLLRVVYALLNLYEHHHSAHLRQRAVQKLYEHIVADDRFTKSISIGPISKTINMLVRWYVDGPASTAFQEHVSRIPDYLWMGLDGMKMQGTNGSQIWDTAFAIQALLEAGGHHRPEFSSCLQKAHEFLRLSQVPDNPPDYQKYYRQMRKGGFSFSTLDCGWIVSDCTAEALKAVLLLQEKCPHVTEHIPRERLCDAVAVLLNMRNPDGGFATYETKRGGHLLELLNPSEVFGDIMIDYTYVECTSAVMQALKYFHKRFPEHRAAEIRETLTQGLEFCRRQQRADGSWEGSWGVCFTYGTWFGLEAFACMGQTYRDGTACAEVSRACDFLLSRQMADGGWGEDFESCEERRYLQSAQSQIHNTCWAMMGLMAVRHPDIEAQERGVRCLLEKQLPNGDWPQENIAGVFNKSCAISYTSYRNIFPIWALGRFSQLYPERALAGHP
# Sequence of UniProt Q9Y287 (Q9Y287 whole entry, looked up): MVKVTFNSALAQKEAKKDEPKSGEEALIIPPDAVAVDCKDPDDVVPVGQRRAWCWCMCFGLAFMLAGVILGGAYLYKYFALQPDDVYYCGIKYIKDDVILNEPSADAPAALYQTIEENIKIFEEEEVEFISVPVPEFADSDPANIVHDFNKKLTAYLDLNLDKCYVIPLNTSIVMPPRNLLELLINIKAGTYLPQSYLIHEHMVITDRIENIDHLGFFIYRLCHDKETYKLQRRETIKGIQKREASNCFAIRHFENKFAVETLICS
# Sequence of UniProt Q9H6K1 (Q9H6K1 whole entry, looked up): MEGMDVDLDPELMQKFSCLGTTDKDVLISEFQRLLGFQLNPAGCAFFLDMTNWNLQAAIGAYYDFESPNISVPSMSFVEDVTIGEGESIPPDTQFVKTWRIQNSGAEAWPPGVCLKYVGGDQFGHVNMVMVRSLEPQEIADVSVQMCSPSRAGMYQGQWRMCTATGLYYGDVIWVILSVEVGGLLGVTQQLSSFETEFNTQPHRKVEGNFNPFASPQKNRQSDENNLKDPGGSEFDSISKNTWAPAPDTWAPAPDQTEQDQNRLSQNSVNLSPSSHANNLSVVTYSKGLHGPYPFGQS
# Sequence of UniProt Q92604 (Q92604 whole entry, looked up): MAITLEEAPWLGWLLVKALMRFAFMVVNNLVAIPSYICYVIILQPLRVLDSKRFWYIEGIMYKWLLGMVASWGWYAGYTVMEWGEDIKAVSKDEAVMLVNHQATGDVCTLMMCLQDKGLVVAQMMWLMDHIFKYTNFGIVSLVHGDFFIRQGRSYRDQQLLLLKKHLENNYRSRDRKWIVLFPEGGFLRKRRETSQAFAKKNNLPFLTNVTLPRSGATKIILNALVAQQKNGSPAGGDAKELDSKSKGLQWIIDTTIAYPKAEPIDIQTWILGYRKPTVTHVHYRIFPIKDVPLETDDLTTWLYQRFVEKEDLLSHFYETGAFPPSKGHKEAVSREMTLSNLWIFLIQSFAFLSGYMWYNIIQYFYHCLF
# Sequence of UniProt Q13418 (Q13418 whole entry, looked up): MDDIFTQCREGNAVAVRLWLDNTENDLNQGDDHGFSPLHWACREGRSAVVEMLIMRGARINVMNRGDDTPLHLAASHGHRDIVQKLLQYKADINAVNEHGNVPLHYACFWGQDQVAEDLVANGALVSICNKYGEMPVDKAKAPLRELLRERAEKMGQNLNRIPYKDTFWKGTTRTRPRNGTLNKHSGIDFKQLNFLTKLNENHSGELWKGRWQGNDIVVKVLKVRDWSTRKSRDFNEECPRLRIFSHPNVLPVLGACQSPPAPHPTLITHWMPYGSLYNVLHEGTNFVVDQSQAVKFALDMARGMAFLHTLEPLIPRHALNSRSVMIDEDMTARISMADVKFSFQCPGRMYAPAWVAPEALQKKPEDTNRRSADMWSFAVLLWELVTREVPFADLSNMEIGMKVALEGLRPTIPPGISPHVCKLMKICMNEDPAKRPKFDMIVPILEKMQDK
Target,log2 fold change (saracatinib),log2 fold change (sotrastaurin),log2 fold change (alvocidib),log2 fold change (Tubastatin A),log2 fold change [1],log2 fold change (defactinib),log2 fold change (rucaparib),log2 fold change [2],log2 fold change (encorafenib),log2 fold change [3],log2 fold change [4],log2 fold change (filanesib),log2 fold change (zotarolimus),log2 fold change (idasanutlin),log2 fold change (alisertib),log2 fold change [5],log2 fold change (gefitinib),log2 fold change [6],log2 fold change (lapatinib),log2 fold change (pictilisib)
ITM2B (UniProt Q9Y287),-0.181,0.123,-0.053,0.143,0.06,-0.007,0.007,0.091,0.098,-0.096,-0.109,0.092,-0.042,-0.03,0.083,-0.037,-0.047,0.138,-0.116,–
ILRUN (UniProt Q9H6K1),-0.132,-0.029,-0.022,0.116,0.023,-0.036,0.037,0.049,0.045,0.121,-0.051,-0.016,0.042,-0.101,-0.03,-0.002,0.048,0.09,0.08,–
LPGAT1 (UniProt Q92604),0.111,-0.001,-0.011,0.019,0.073,-0.184,0.036,-0.187,0.026,0.015,0.124,-0.021,0.001,-0.098,0.032,-0.082,-0.059,0.12,0.15,–
MARCKSL1 (UniProt P49006),0.02,0.315 (active),-0.005,-0.043,0.013,0.007,-0.035,0.063,-0.04,-0.008,-0.074,0.002,-0.033,-0.011,-0.093,0.073,-0.027,0.028,-0.061,0.026
ILK (UniProt Q13418),-0.119,0.043,-0.107,0.01,-0.034,0,0.026,0.031,0.03,0.06,-0.444 (active),0.023,-0.052,0.021,0.038,0.036,0.007,0,-0.05,0.068
MGST1 (UniProt P10620),0.042,-0.013,0.01,-0.174,0.009,-0.037,0.003,0.021,-0.147,0.018,0.039,-0.019,0.006,-0.06,0.013,0.152,-0.036,-0.043,-0.009,0.112
IWS1 (UniProt Q96ST2),-0.042,0.021,0.336 (active),0.04,-0.054,0.035,0.032,-0.034,-0.1,-0.127,0.007,-0.013,-0.006,-0.105,-0.068,0.124,-0.055,0.055,-0.077,-0.011
LSS (UniProt P48449),0.172,0.016,-0.066,0.103,-0.091,-0.015,0.595 (active),-0.001,0.118,0.074,0.205,0.026,-0.027,-0.116,0.121,0.16,0.126,-0.014,0.02,0.07
